Results reported in PubChem BioAssay (EPA / NIEHS).
Records with an inconclusive call do not appear. Calls of active or inactive are those of the source. How the source made its calls: active means hit-call score of the fitted dose curve at least 0.9, where 1 is the maximum; inconclusive means response in the unintended direction; inactive means score below 0.9.

The compounds below were run on sulfotransferase (SULT2A), SULT2A1 (gene 6822) (assay: CLD_SULT2A_48hr: CellzDirect (CLD) Gene Expression Assay for sulfotransferase (SULT2A) at 48 hours (AID 2283710);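 further: hits raise SULT2A1 transcript above the 0.2% DMSO vehicle baseline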).
Method: CLD_48hr is a cell-based, multiplexed-readout assay that uses hepatocyte, a human liver primary cell, with measurements taken at 48 hours after chemical dosing in a 96-well plate.CLD_SULT2A_48hr is one of 16 assay component(s) measured or calculated from the CLD_48hr assay. It is designed to make measurements of mRNA induction, a form of inducible reporter, as detected with chemiluminescence signals by Quantitative Nuclease Protection Assay (qNPA) technology.Data from the assay component CLD_SULT2A_48hr was analyzed at the endpoint, CLD_SULT2A_48hr, in the positive analysis fitting direction relative to DMSO as the negative control and baseline of activity. Using a type of inducible reporter, gain-of-signal activity can be used to understand changes in the reporter gene as they relate to the gene SULT2A1. Furthermore, this assay endpoint can be referred to as a primary readout. To generalize the intended target to other relatable targets, this assay endpoint is annotated to the transferase intended target family, where subfamily is sulfotransferase.
Human hepatocyte cultures were treated daily for two consecutive days with fresh dosing solutions containing appropriate concentrations of the 320 ToxCast chemicals (chemical identities were blinded to CellzDirect and other ToxCast collaborators), vehicle control (0.2% DMSO), and positive control inducers as summarized in Table 1. Due to the large number of treatment groups and chemicals examined, the ToxCast chemicals were divided into two groups (spanning two independent cultures of hepatocytes from separate donor preparations (Hu778: ToxCast plates 1 and 2; Hu776: ToxCast plates 3 and 4). Each preparation of human hepatocyte cultures was treated with respective vehicle control, medium only control, set of six positive controls/reference chemicals for the five hepatic receptor pathways, and a subset of eight of the ToxCast chemicals (indoxacarb, pyrithiobac-sodium, norflurazon, cyhalofop-butyl, methomyl, thiram, acetochlor, and propiconazole). These replicate data, coupled with internal replicates designed within the blinded ToxCast chemical library, provided additional data to evaluate interindividual differences between hepatocyte preparations and their potential impact on chemical profiles.Cell morphology and integrity were evaluated using phase-contrast microscopy as an indicator of hepatocyte cell health (Tyson & Green, 1987). Cultures for each treatment group (i.e., media, vehicle [0.2% DMSO], positive control inducers [multiple concentrations], and the ToxCast chemicals [multiple concentrations]) were observed and cell morphology was assessed relative to vehicle control cultures at each harvest time point (0, 6, 24, or 48 h). […] Images were evaluated at the conclusion of the study to assess changes in cell integrity and account for the effects of chemical exposure on uncharacteristic changes in concentration-dependent gene expression profiles. The results from these determinations of apparent cytotoxicity were annotated (yes/no) alongside the corresponding qNPA data for reference.At the conclusion of each treatment period, hepatocyte cultures (96-well) were washed with 1 volume of HBSS, lysed by addition of 25 ul ArrayPlate lysis buffer (HTG, Tucson, AZ), and 70 ul/well of Denaturation Oil, denatured by incubation at 95C for 10 min, and frozen at approximately -70C until analysis by nuclease protection assay (qNPA) (Roberts et al., 2007). For qNPA analysis, cell lysates were thawed at 50C for approximately 30 min, qNPA probes were added, and samples were incubated at 95C for 10 min to begin the detection process by denaturing the target RNA, dissociating the duplexes and secondary structure hybridization. At the conclusion of the hybridization period, S1 nuclease reagent was added to each sample to digest all nonprotected nucleotides at 50C for 60-90 min. […]

Row | SMILES | outcome | AC50
1 | CC(C)[C@H](C(=O)O[C@H](C#N)c1cccc(Oc2ccccc2)c1)c1ccc(Cl)cc1 | inactive | 
2 | CCOP(=S)(OCC)SCCSCC | inactive | 
3 | COP(=O)(NC(C)=O)SC (stereo not given) | inactive | 
4 | CON=C(C(=O)OC)c1ccccc1CON=C(C)c1cccc(C(F)(F)F)c1 | inactive | 
5 | CC(C1CC1)C(O)(Cn1cncn1)c1ccc(Cl)cc1 (stereo not given) | inactive | 
6 | CCc1cnc(C2=NC(C)(C(C)C)C(=O)N2)c(C(=O)O)c1 (stereo not given) | inactive | 
7 | COc1ccc(C(=CC(=O)N2CCOCC2)c2ccc(Cl)cc2)cc1OC | inactive | 
8 | Cc1ccn2nc(S(=O)(=O)Nc3c(F)cccc3F)nc2n1 | inactive | 
9 | C[Si](Cn1cncn1)(c1ccc(F)cc1)c1ccc(F)cc1 | inactive | 
10 | CCc1cccc(C)c1N(C(=O)CCl)C(C)COC (stereo not given) | inactive | 
11 | CCCSP(=O)(OCC)Oc1ccc(Br)cc1Cl (stereo not given) | inactive | 
12 | CN(C)NC(=O)CCC(=O)O | inactive | 
13 | CNC(=O)ON=C(C)SC | inactive | 
14 | CC(C)=CC1C(C(=O)OCN2C(=O)C3=C(CCCC3)C2=O)C1(C)C (stereo not given) | inactive | 
15 | CCOP(=S)(OCC)Oc1cc(C)nc(C(C)C)n1 | inactive | 
16 | C[N+]1(C)CCCCC1 | inactive | 
17 | CCNc1nc(Cl)nc(NC(C)(C)C#N)n1 | inactive | 
18 | Cc1cc(C2CC2)nc(Nc2ccccc2)n1 | inactive | 
19 | Nc1c(Cl)cc([N+](=O)[O-])cc1Cl | inactive | 
20 | COc1cc(OC)nc(Sc2cccc(Cl)c2C(=O)O)n1 | inactive | 

Row | SMILES | outcome | AC50
21 | C#CC(C)(C)NC(=O)c1cc(Cl)cc(Cl)c1 |  | 5.38 µM (active)
22 | CCCSP(=O)(OCC)SCCC | inactive | 
23 | CC[C@H](C)[C@H]1O[C@]2(C=C[C@@H]1C)C[C@@H]1C[C@@H](C/C=C(\C)[C@@H](O[C@H]3C[C@H](OC)[C@@H](O[C@H]4C[C@H](OC)[C@@H](NC)[C@H](C)O4)[C@H](C)O3)[C@@H](C)/C=C/C=C3\CO[C@@H]4[C@H](O)C(C)=C[C@@H](C(=O)O1)[C@]34O)O2 |  | 2 µM (active)
24 | CCOC(=O)COc1cc(-c2nn(C)c(OC(F)F)c2Cl)c(F)cc1Cl | inactive | 
25 | CC(C)N(C(=O)SCC(Cl)=C(Cl)Cl)C(C)C | inactive | 
26 | COc1cccc(C(=O)NN(C(=O)c2cc(C)cc(C)c2)C(C)(C)C)c1C | inactive | 
27 | CCOP(=O)(NC(C)C)Oc1ccc(SC)c(C)c1 (stereo not given) | inactive | 
28 | CCOP(=O)(OCC)Oc1cc(C)nc(C(C)C)n1 |  | 4.2 µM (active)
29 | CCC(CC)Nc1c([N+](=O)[O-])cc(C)c(C)c1[N+](=O)[O-] | inactive | 
30 | CN(C)C(=O)Nc1cccc(C(F)(F)F)c1 | inactive | 
31 | CCCCN(CC)c1c([N+](=O)[O-])cc(C(F)(F)F)cc1[N+](=O)[O-] | inactive | 
32 | Cc1nn(-c2cc(NS(C)(=O)=O)c(Cl)cc2Cl)c(=O)n1C(F)F | inactive | 
33 | CSc1nc(NC(C)C)nc(NC(C)C)n1 | inactive | 
34 | N#CSCSC#N | inactive | 
35 | CCOP(=S)(OCC)Oc1ccc([N+](=O)[O-])cc1 |  | 5.32 µM (active)
36 | CN(C)[C@@H]1C(=O)C(C(N)=O)=C(O)[C@@]2(O)C(=O)C3=C(O)c4c(O)cccc4[C@@](C)(O)[C@H]3[C@H](O)[C@@H]12 | inactive | 
37 | CC(=NC#N)N(C)Cc1ccc(Cl)nc1 | inactive | 
38 | O=[N+]([O-])c1cc(C(F)(F)F)c(Cl)c([N+](=O)[O-])c1Nc1ncc(C(F)(F)F)cc1Cl | inactive | 
39 | CC(COc1ccc(Oc2ccccc2)cc1)Oc1ccccn1 (stereo not given) | inactive | 
40 | O=C(O)c1cc(Oc2ccc(C(F)(F)F)cc2Cl)ccc1[N+](=O)[O-] | inactive | 
